# This is a sample that favours compounds with a hit; in the whole collection about 1.2% have one here.
# Sa ugtP lethal: growth inhibition of ugtP-null S. aureus, primary screen, RN4220 ugtP deletion, OD600; 16 h; growth inhibition, % (no concentration beside the values); 330,000 compounds, 0.54% hits; in the data active = growth inhibition above about 68%;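 also: plate controls were untreated wells for no effect and antibiotic for full effect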
# Sa RN4220 lethal: growth inhibition of S. aureus RN4220, primary screen, OD600 | 16 h | inhibition, % (test concentration not listed) | 330,000 compounds, 0.33% hits | AID 1259311, 2017; in the data active = inhibition above about 85%;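 also: plate controls were untreated cells for no effect and reference antibiotic for full effect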
# PfHsp40 yeast: rescue of yeast from PfHsp40 toxicity, primary screen, S. cerevisiae, ATP luminescence; 340,000 compounds, 0.68% hits; growth rescue, % at 12.5 µM; S. cerevisiae expressing PfHsp40, growth rescue; in the data active = growth rescue above about 28%, passing the limit was not always enough; inconclusive = no clear call, values can overlap the other calls;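 also: yeast W303a lacking pdr1 and pdr3 grown in galactose medium; growth measured after three days at 30 °C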
# Mtb betalactam: beta-lactam sensitization of Mtb H37Rv, H37Rv; M. tuberculosis H37Rv growth with meropenem, percent inhibition; 330,000 compounds, 0.27% hits; inhibition, % at 25 µM; AID 434955, 2010; call rule not given here;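 also: growth measured after seven days incubation then overnight dye step; 0% = bacteria only wells and 100% = bacteria with antibiotic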
# Vc quorum ag: inducers of Vibrio cholerae quorum light production without autoinducers, primary screen, BH1578 luxS cqsA deficient, single point. V. cholerae BH1578 lux reporter, luminescence, 6 h. activation, % at 18.7 µM. 350,000 compounds, 0.16% hits. AID 588436, 2011; in the data active = activation mostly above about 9.7%, no sharp cut-off; inconclusive = no clear call, values can overlap the other calls; inactive = mostly below about 3.7%
# An asterisk follows results filed as active; i = inactive; ? = inconclusive; nt = not tested or not shown.
SMILES,Sa ugtP lethal,Sa RN4220 lethal,PfHsp40 yeast,Mtb betalactam,Vc quorum ag
COc1ccc(NC(=O)N(C)CC2Oc3c(NC(=O)Nc4ccc5c(c4)OCO5)cccc3C(=O)N(C(C)CO)CC2C)cc1 (stereo unspecified),-0.3,5.8,nt,nt,nt
CCCC1CC(C(=O)NC(C(C)Cl)C2OC(SC)C(O)C(O)C2O)N(C)C1 (stereo unspecified),100.0*,100.2*,0.9,84.8,-2.8
CC(C)CC(NC(=O)OCc1ccccc1)C(=O)NC(Cc1ccccc1)C(=O)CCl (stereo unspecified),nt,nt,-0.2,nt,i
CCCCc1ccc(S(=O)(=O)NN=C(C)c2ccncc2)cc1,7.8,7.0,nt,nt,nt
Cc1ccc(S(=O)(=O)NCC(=O)NN=Cc2ccc(Cl)cc2Cl)cc1,-11.1,-10.7,nt,nt,nt
CC(C)(C)P(=O)(NCc1ccccc1)c1ccccc1 (stereo unspecified),10.3,6.4,53.1*,-1.7,i
Oc1cccc2ccc(/C=C/c3c(F)cccc3Cl)nc12,7.5,-7.9,7.3,95.5,-1.8
N#Cc1ccc(COc2cccnc2[N+](=O)[O-])cc1,9.8,1.3,0.5,-2.8,-0.2
CCCCCCCCC(=O)NN=C(C)c1cccnc1,-6.2,-6.9,nt,nt,nt
CNC(=S)Nc1ccc(C23CC4CC(CC(C4)C2)C3)cc1,6.2,-5.9,178.8*,85.8,i
O=C(c1ccccc1)c1ccc2nc(-c3ccc(NC(=O)c4ccccc4Br)cc3)[nH]c2c1,15.4,15.7,0.2,98.2,i
O=C(Nc1ccccc1N1CCOCC1)c1ccc([N+](=O)[O-])s1,nt,nt,8.5,97.6,i
Cn1cc(CC(NC(=O)OC(C)(C)C)C(=O)NC(CO)Cc2ccccc2)c2ccccc21 (stereo unspecified),3.3,3.7,nt,nt,nt
Cc1cc(C)c(C)c(OCCOCCN2CCN(C)CC2)c1,1.3,1.8,122.7*,1.7,-0.4
Cc1ccc(-n2c(Cl)c(Cl)nc(Cl)c2=O)cc1,99.7*,99.7*,41.9*,100.1,-2.0
Cc1cc(C)nc(SCc2cc(=O)c(OC(=O)c3ccc(S(=O)(=O)N(C)C)cc3)co2)n1,10.9,7.8,90.3*,3.8,-0.2
O=C1Nc2ccccc2/C1=C/C(=O)c1cccs1,94.0*,98.0,7.0,99.5,0.3
CCn1c(CNc2ccc(Cl)cc2)nnc1SCC(=O)NCc1ccccc1,2.5,-3.6,-0.9,-1.2,-0.3
CC1=CC(=C2C(=O)NC(=S)NC2=O)C=C(C(F)(F)F)N1Cc1ccccc1,9.7,3.3,0.7,24.8,266.6*
Cc1ccc(S(=O)(=O)N(C)c2nc3ccccc3[nH]c2=S)cc1,6.4,4.5,0.3,-13.0,i
COc1ccc(-c2coc3cc(O)cc(O)c3c2=O)cc1,-2.8,4.3,199.3*,10.9,i
Nc1nonc1-n1nnc(C(=O)NN=Cc2ccco2)c1-c1ccccc1,-0.5,2.9,nt,nt,nt
CN=c1scc(-c2ccccc2F)n1/N=C/c1ccc(O)c(O)c1O,nt,nt,30.1*,nt,i
COc1ccc2nc(N3C(=O)/C(=C/c4ccccc4)NC3=S)sc2c1,92.0*,0.3,-1.1,74.5,0.2
COC(=O)C1=C(C)N(c2ccc(C)c(C)c2)/C(=C/c2ccc(O)cc2)C1=O,91.3*,92.8*,-0.6,13.8,i
SMILES,Sa ugtP lethal,Sa RN4220 lethal,PfHsp40 yeast,Mtb betalactam,Vc quorum ag
COCC=CC1=CC2=CC(=O)C(C)(OC(=O)C3CCCC3)C(=O)C2=CO1 (stereo unspecified),-2.4,9.8,nt,nt,nt
CC1(C)Cc2cccc(OCC(=O)N3CCN(c4cccc(C(F)(F)F)c4)CC3)c2O1,-2.1,2.3,41.0*,-7.2,-1.6
O=C(NN=Cc1cccc(Cl)c1Cl)Nc1ccccc1,-4.0,1.0,nt,nt,nt
Cc1cccc(-n2c(-c3ccco3)n[nH]c2=S)c1,2.1,4.0,-1.7,2.2,i
c1ccc(CN2CCN(CCN3CCn4c3nc3ccccc34)CC2)cc1,2.2,1.2,-1.0,-5.4,-0.3
Oc1ccccc1C=NNC(=S)Nc1ccc(F)cc1,-30.9,1.3,-2.0,nt,0.3
O=C(NNc1ccc(O)cc1)c1ccc(Br)cc1,91.2*,22.1,12.0,37.2,-0.3
CCOc1ccc(-n2nnnc2SCC(=O)Nc2ccc(NC(C)=O)cc2)cc1,3.0,1.6,-0.3,-0.7,i
CN(C)c1ccc(C=c2c3ccccc3n3c2cc(-c2ccc(Cl)cc2)[n+]3C)cc1,nt,nt,219.0*,nt,i
CCOc1cccc(/C=C/c2ccc3cccc(O)c3n2)c1OC,nt,nt,167.7*,99.6,-1.6
CCCc1sc(N/N=C/c2ccccn2)nc1-c1ccc(F)cc1,nt,nt,37.8*,99.8,i
O=C(Cc1ccccc1)Nc1nc(-c2ccc(F)c(F)c2)cs1,26.2,-7.0,-0.3,6.9,-0.2
CCOCCCNC(=O)C(NC(=O)CNC(C)=O)c1ccc(Cl)cc1 (stereo unspecified),3.9,3.6,-1.2,-6.4,-0.3
NC(N)=NS(=O)(=O)c1ccc(NC(=S)NC(=O)/C=C/c2ccc(F)cc2)cc1,2.3,2.1,-0.6,1.4,i
CCOc1ccc(C(O)=C2C(=O)C(=O)N(CCOCCO)C2c2cccnc2)cc1 (stereo unspecified),-1.0,2.8,nt,nt,nt
O=c1c2cc(Cl)ccc2nc(-c2ccccc2)n1O,4.0,23.7,195.0*,35.5,-0.8
CCc1nnc(NS(=O)(=O)c2ccc(NC(=S)NC(=O)c3ccc(F)cc3)cc2)s1,87.3*,12.3,0.2,5.8,-0.3
NS(=O)(=O)OCC(Cc1ccccc1)N1C(=O)c2ccccc2C1=O (stereo unspecified),2.5,7.8,75.4*,-6.6,-1.2
CCc1ccc(N2C(=O)CN(Cc3ccc(OC)c(OC)c3)C2=S)cc1,-1.6,3.5,31.4*,2.1,-0.4
CN(C)CCOc1ccc(-c2c(-c3ccccc3)sc3ccccc23)cc1,100.1*,100.4*,32.7*,100.0,-0.6
O=c1nc(NN=Cc2c[nH]c3ccccc23)cn[nH]1,3.9,6.9,nt,nt,nt
CCOC(=O)c1c(C)oc2c1c(C(c1ccccc1)N1CCOCC1)c(O)c1ccccc12 (stereo unspecified),89.2*,13.8,0.3,65.4,i
COc1cnc(-c2ccccn2)nc1Sc1ccc(C)cc1,1.4,4.4,358.7*,85.0,i
COC(=O)Oc1ccc(C=NNC(=O)CSCc2ccc(Cl)cc2)cc1OC,-10.5,-7.2,nt,nt,nt
CC(=NNc1cc(C(F)(F)F)ccc1Cl)c1ccncc1,20.4,-7.6,nt,nt,nt
SMILES,Sa ugtP lethal,Sa RN4220 lethal,PfHsp40 yeast,Mtb betalactam,Vc quorum ag
COc1ccccc1OCC(=O)OC/C(O)=C(\C#N)c1nc2ccccc2[nH]1,5.5,2.5,-0.3,92.5,i
C=CCC(CC(=O)N(CCO)Cc1ccccc1)C(=O)NC(COC(=O)C(CC=C)Cc1ccc(F)cc1)Cc1c[nH]c2ccccc12 (stereo unspecified),-1.8,-4.9,nt,nt,nt
COc1cc(C(=O)Sc2ccc(Cl)cc2)cc(OC)c1OC,92.9*,0.9,-0.4,85.3,0.5
Cc1ccc(Sc2cc(C)nc(-c3ccccn3)n2)cc1,nt,nt,145.4*,88.9,-1.0
CON=C(CS(=O)(=O)Cc1ccccc1Cl)c1ccc(Cl)cc1Cl,-6.9,9.0,nt,nt,nt
CCNC(=S)N=Nc1c(O)[nH]c2ccc([N+](=O)[O-])cc12,6.3,7.2,-0.1,-4.7,-1.4
COc1ccc(C=Cc2c(-c3ccc(OC)cc3)oc(=O)c3cc(OC)c(OC)cc23)cc1,-5.3,0.6,nt,nt,nt
CC(=O)c1sc(NC(=O)CS(=O)(=O)c2ccccc2)nc1C,2.5,-0.5,0.6,-8.3,1.9
O=C(/C=C/c1cccs1)NC(=S)Nc1ccc(C(=O)O)cc1,nt,nt,1.4,23.8,i
Cc1nc(SCc2ccc(F)cc2)n[nH]1,1.0,0.3,-0.7,2.5,i

# Assay outcomes from PubChem BioAssay.
